This is part of a sample that, as a whole, favours compounds with a hit. Of some 79,000 tested, about 15% had one in any assay. Activity calls are given as the source filed them. Cut-off read from the data, not from the text of the source: active = growth inhibition above about 70%; inactive = the rest.
Legend:
[1] = NCI Yeast Anticancer Drug Screen. Data for the rad52 strain (AID 147);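 note: 0% = growth of vehicle-treated control cultures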; conditions: S. cerevisiae rad52 mutant growth inhibition, active compounds read high
In short: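 The repair-mutant yeast strain was incubated with compounds, then growth was read and inhibition derived relative to vehicle.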

[2] = NCI Yeast Anticancer Drug Screen. Data for the wt1 strain (AID 149);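 note: 0% = growth of vehicle-treated wt1 cultures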; conditions: S. cerevisiae wt1 strain (SPY 50644) growth inhibition, active compounds read high
In short: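 Compounds are added to wt1 yeast cultures. Growth is then measured. Inhibition is expressed relative to vehicle-treated controls.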

[3] = NCI Yeast Anticancer Drug Screen. Data for the rad50EPP+ strain (AID 151);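 note: 0% = growth of vehicle-treated control cultures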; conditions: S. cerevisiae rad50 mutant strain, active compounds read high
In short: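 Vehicle-normalised growth inhibition; rad50EPP+ yeast strain, altered in DNA damage repair, compound-treated.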

[4] = NCI Yeast Anticancer Drug Screen. Data for the rad50 strain (AID 155);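 note: 0% = growth of vehicle-only cultures of the same strain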; conditions: S. cerevisiae rad50 strain growth inhibition, active compounds read high
In short: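 Inhibition values express reduced yeast growth in compound-treated cultures relative to vehicle-treated controls.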

[5] = NCI Yeast Anticancer Drug Screen. Data for the mec2-1 strain (AID 157); conditions: S. cerevisiae mec2-1 strain, active compounds read high
In short: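 Mutant yeast (mec2-1) grown with compound; growth inhibition relative to vehicle control reported.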

[6] = NCI Yeast Anticancer Drug Screen. Data for the rad14 strain (AID 159);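 note: 0% = growth of vehicle-treated control cultures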; conditions: S. cerevisiae rad14 strain growth inhibition, active compounds read high
In short: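 A mutant yeast strain defective in DNA damage repair is treated with compound; inhibition of its growth is scored against untreated, vehicle-exposed cultures.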

[7] = NCI Yeast Anticancer Drug Screen. Data for the sgs1 mgt1 strain (AID 161);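 note: 0% = growth of cultures given vehicle only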; conditions: S. cerevisiae sgs1 mgt1 strain, active compounds read high
In short: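 Percent growth inhibition was derived by comparing compound-exposed mutant yeast with vehicle-exposed cultures. The strain carries alterations in DNA damage repair.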

[8] = NCI Yeast Anticancer Drug Screen. Data for the CLN2oe strain (AID 163);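 note: 0% = growth of vehicle-only control cultures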; conditions: S. cerevisiae CLN2oe strain, active compounds read high
In short: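 Compounds are applied to yeast harbouring a defined cell-cycle control change; reduced growth compared with vehicle-treated controls gives the value.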

[9] = NCI Yeast Anticancer Drug Screen. Data for the cln2 rad14 strain (AID 165);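 note: 0% = growth equal to vehicle treated cultures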; conditions: S. cerevisiae cln2 rad14 strain, active compounds read high
In short: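 Readout is yeast growth inhibition versus vehicle-treated controls, using a strain with cln2 and rad14 alterations exposed to compound.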

[10] = NCI Yeast Anticancer Drug Screen. Data for the bub3 strain (AID 167); conditions: S. cerevisiae bub3 mutant strain, active compounds read high
In short: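 Steps: expose the mutant yeast strain to compound; grow alongside vehicle-treated cultures; measure growth; express inhibition against the vehicle cultures.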

[11] = NCI Yeast Anticancer Drug Screen. Data for the wt2 strain (AID 169);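 note: 0% = growth of vehicle-treated yeast cultures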; conditions: S. cerevisiae wt2 strain growth inhibition, active compounds read high
In short: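 Against vehicle-treated controls, the growth of yeast exposed to each compound was compared, and the inhibition was recorded.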

[12] = NCI Yeast Anticancer Drug Screen. Data for the mlh1 strain (AID 171);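 note: 0% = growth of vehicle-treated control cultures of the same strain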; conditions: S. cerevisiae mlh1 strain growth inhibition, active compounds read high
In short: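 Measured: yeast growth. Reference: vehicle-treated controls. Organism: strain with a defined alteration affecting DNA damage repair or cell cycle control, treated with compound.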

[13] = NCI Yeast Anticancer Drug Screen. Data for the sgs1 strain (AID 173);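 note: 0% = growth of vehicle-only control cultures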; conditions: S. cerevisiae sgs1 mutant, active compounds read high
In short: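 Each compound was added to cultures of the altered yeast strain. Growth was recorded, and inhibition was derived by comparison with vehicle controls.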

[14] = NCI Yeast Anticancer Drug Screen. Data for the mlh1 rad18 strain (AID 175); conditions: S. cerevisiae mlh1 rad18 strain growth inhibition, active compounds read high
In short: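 Genetically defined yeast (DNA repair-deficient) exposed to compounds; growth inhibition determined relative to vehicle.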

[15] = NCI Yeast Anticancer Drug Screen. Data for the rad18 strain (AID 177); conditions: S. cerevisiae rad18 mutant growth inhibition, active compounds read high
In short: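 Vehicle-treated cultures served as the baseline for scoring compound-induced growth inhibition in DNA-repair-mutant yeast.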

[16] = at 5.0 µM (retest, dose inferred, filed as 0.5)
[17] = at 50.0 µM (retest, dose inferred, filed as 5.0)

Measured: growth inhibition

Cc1cc(C)c(S(=O)(=O)c2ccc(Cl)cc2)c(C)c1
inactive: [1]; at 1.2 µM -3% | [1]; at 3.7 µM -4% | [1]; at 11.0 µM -2% | [1]; at 33.0 µM 7% | [1]; at 100.0 µM 29% | [2]; at 1.2 µM -5% | [2]; at 3.7 µM -10% | [2]; at 11.0 µM -16% | [2]; at 33.0 µM -14% | [2]; at 100.0 µM -4% | [3]; at 1.2 µM -1% | [3]; at 3.7 µM 9% | [3]; at 11.0 µM 20% | [3]; at 33.0 µM 13% | [3]; at 100.0 µM 21% | [4]; at 1.2 µM 0% | [4]; at 3.7 µM 3% | [4]; [16] -7% | [4]; at 11.0 µM 6% | [4]; at 33.0 µM 8% | [4]; [17] 3% | [4]; at 50.0 µM 62.4% | [4]; at 100.0 µM 49% | [5]; at 1.2 µM -5% | [5]; at 3.7 µM -10% | [5]; [16] -5% | [5]; at 11.0 µM -16% | [5]; at 33.0 µM -16% | [5]; [17] 19% | [5]; at 50.0 µM 48% | [5]; at 100.0 µM 13% | [6]; at 1.2 µM -5% | [6]; at 3.7 µM -8% | [6]; at 11.0 µM -10% | [6]; at 33.0 µM -8% | [6]; at 100.0 µM 20% | [7]; [16] -3% | [7]; [17] 17% | [8]; at 1.2 µM -8% | [8]; at 3.7 µM -15% | [8]; at 11.0 µM -22% | [8]; at 33.0 µM -13% | [8]; at 100.0 µM -2% | [9]; [16] -9% | [9]; [17] -16% | [9]; at 50.0 µM -10.4% | [10]; at 1.2 µM -3% | [10]; at 3.7 µM 4% | [10]; [16] 5% | [10]; at 11.0 µM 11% | [10]; at 33.0 µM 19% | [10]; [17] 20% | [10]; at 100.0 µM 48% | [11]; at 1.2 µM -5% | [11]; at 3.7 µM -7% | [11]; at 11.0 µM -8% | [11]; at 33.0 µM -6% | [11]; at 100.0 µM 18% | [12]; at 1.2 µM -8% | [12]; at 3.7 µM -6% | [12]; at 11.0 µM -6% | [12]; at 33.0 µM -5% | [12]; at 100.0 µM 30% | [13]; at 1.2 µM -8% | [13]; at 3.7 µM 0% | [13]; at 11.0 µM 0% | [13]; at 33.0 µM 7% | [13]; at 100.0 µM 46% | [14]; [16] -6% | [14]; [17] 1% | [14]; at 50.0 µM 35.2% | [15]; at 1.2 µM -9% | [15]; at 3.7 µM -10% | [15]; at 11.0 µM -13% | [15]; at 33.0 µM -9% | [15]; at 100.0 µM 16%
active: [7]; at 50.0 µM 77.1% | [10]; at 50.0 µM 80.9%

C/C(=N/NC(=S)Nc1ccccc1C)c1ccccn1
active: [4]; at 50.0 µM 78% | [7]; at 50.0 µM 79.8% | [9]; at 50.0 µM 87.5% | [14]; at 50.0 µM 86.5%
inactive: [1]; at 1.2 µM 2% | [1]; at 3.7 µM 9% | [1]; at 11.0 µM 15% | [1]; at 33.0 µM 17% | [1]; at 100.0 µM 7% | [2]; at 1.2 µM -11% | [2]; at 3.7 µM -10% | [2]; at 11.0 µM -9% | [2]; at 33.0 µM -10% | [2]; at 100.0 µM -8% | [3]; at 1.2 µM 3% | [3]; at 3.7 µM 6% | [3]; at 11.0 µM 13% | [3]; at 33.0 µM 14% | [3]; at 100.0 µM 4% | [4]; at 1.2 µM 1% | [4]; at 3.7 µM 5% | [4]; [16] 9% | [4]; at 11.0 µM -9% | [4]; at 33.0 µM 7% | [4]; [17] 12% | [4]; at 100.0 µM 5% | [5]; at 1.2 µM -3% | [5]; at 3.7 µM -10% | [5]; [16] -40% | [5]; at 11.0 µM -9% | [5]; at 33.0 µM -9% | [5]; [17] 1% | [5]; at 50.0 µM 47% | [5]; at 100.0 µM -6% | [6]; at 1.2 µM -11% | [6]; at 3.7 µM -11% | [6]; at 11.0 µM -11% | [6]; at 33.0 µM -14% | [6]; at 100.0 µM -6% | [7]; [16] -35% | [7]; [17] 15% | [8]; at 1.2 µM -8% | [8]; at 3.7 µM -6% | [8]; at 11.0 µM -9% | [8]; at 33.0 µM -11% | [8]; at 100.0 µM -11% | [9]; [16] 12% | [9]; [17] 14% | [10]; at 1.2 µM -7% | [10]; at 3.7 µM 1% | [10]; [16] -32% | [10]; at 11.0 µM 4% | [10]; at 33.0 µM -2% | [10]; [17] 57% | [10]; at 50.0 µM 65% | [10]; at 100.0 µM -9% | [11]; at 1.2 µM -6% | [11]; at 3.7 µM -6% | [11]; at 11.0 µM -5% | [11]; at 33.0 µM -5% | [11]; at 100.0 µM -5% | [12]; at 1.2 µM -6% | [12]; at 3.7 µM -7% | [12]; at 11.0 µM -5% | [12]; at 33.0 µM -9% | [12]; at 100.0 µM -6% | [13]; at 1.2 µM -6% | [13]; at 3.7 µM -5% | [13]; at 11.0 µM -5% | [13]; at 33.0 µM -7% | [13]; at 100.0 µM -6% | [14]; [16] -15% | [14]; [17] -1% | [15]; at 1.2 µM 0% | [15]; at 3.7 µM 3% | [15]; at 11.0 µM 3% | [15]; at 33.0 µM -17% | [15]; at 100.0 µM -4%
